Reference: PubChem BioAssay (NCATS)
Inconclusive results are not listed. Unmarked numbers belong to inactive results. Active and inactive are the calls of the source. Calls follow the shape of the dose curve; as a rule, active = well fitted inhibition curve with a large enough effect; inconclusive = small, poorly fitted or top-dose-only effect; inactive = no such curve, though single readings can be large or run the other way.

Experiment: BET inhibitor-based combinations targeting novel dependencies in MECOM-rearranged (r) AML: UCSD-AML1 cell line (AID 2202235); also: nearly all actives have a fitted effect of over 40% in size;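 as to viability (% of control): plate controls were DMSO vehicle wells for no effect and blank wells for full effect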
Conditions: UCSD-AML1 AML cells viability, CellTiter-Glo, 48 h; series mostly up to 46 µM; viability (% of control): at the top concentration
Text: Ecotropic viral insertion site 1 (EVI1) is located on chromosome 3q26.2 as part of the MECOM (MDS and EVI1 complex) locus. Under normal hematopoiesis, EVI1 is a regulator of hematopoietic stem cell maintenance and self-renewal and EVI1 levels decrease as the cells differentiate. In approximately 5-10% of de novo acute myeloid leukemia (AML) EVI1 is aberrantly expressed, including Chromosomal inv(3)(q21;q26.2) or t(3;3)(q21;q26.2) alterations (MECOM-r) that account for about 50% of AML with EVI1 overexpression 31. AMLs with high levels of EVI1 have a poor prognosis and an overall survival time averaging between 10-14 months. EVI1 overexpression confers resistance in leukemia cells, highlighting the need to develop new targeted therapies for EVI1 overexpressing AMLs. Here, we performed an unbiased chemical drug screening by evaluating the single agent activity of a collection of 2,480 oncology-focused, approved and investigational drugs (NCATS Mechanism Interrogation Plates, MIPE v5.0) against a panel of seven AML cell lines. These included four MECOM-r cell-lines (AML-191, AML-194, UCSD-AML1 and HNT-34) and three non-MECOM-r AMLs (MV4-11, OCI-AML3 and SET-2). Exploiting the mechanistic redundancy built in the library, we identified target-level sensitivities in MECOM-r AML cells and relative activity as compared to other AML subtypes.
A collection of 2480 mechanistically annotated dugs (MIPE v5.0) was used to screen four 3q26.2 rearranged AML cell lines and three non-3q26.2 rearranged AML cell lines. This library purposely exploits redundancy by including multiple inhibitors of key onco-targets, while simultaneously encompassing mechanistic diversity, targeting more than 800 distinct mechanisms of action. Briefly, cells were seeded in 5 uL of growth media using a Multidrop Combi dispenser into 1536 well white polystyrene tissue culture treated plates (Corning) at a density of 500cells/well. For each cell-line, for each of the 2480 drugs in MIPE v5.0 library, an 11-point dose curve was generated via a 1536 pin-tool. Plates were incubated for 48 hr at standard incubator conditions, covered by a stainless steel gasketed lid to prevent evaporation. Cell viability was determined by luminescence based, Cell Titer Glo assay (Promega). In detail, 3 uL of Cell Titer Glo were added to each well and plates were incubated at room temperature for 15 min with a stainless-steel lid in place. Luminescence readings were taken using a Viewlux (PerkinElmer) with a 2 s exposure time per plate. Compound dose-response curves were normalized to DMSO and empty well controls on each plate. Quantitative drug activity data from dose-response curves was determined utilizing area Under the Curve (AUC) and Z-transformed AUC (Z-AUC, a mean-centering transformation applied to each individual cell-line screened).
Potency is read from the fitted curve at half-maximal effect.

| Compound | Potency | viability (% of control) |
| --- | --- | --- |
| CC(C)[C@]12O[C@H]1[C@@H]1O[C@@]13[C@@]1(C)CCC4=C(COC4=O)[C@@H]1C[C@@H]1O[C@@]13C2=O | 0.0742 µM (active) |  |
| CCCN1CCO[C@@H]2c3cc(O)ccc3OC[C@H]21 |  | 103% |
| C[C@H]1CCC/C=C/C2C[C@H](O)C[C@H]2[C@H](O)/C=C/C(=O)O1 (stereo not given in full) | 0.209 µM (active) |  |
| C[C@]12CC[C@@H]3[C@@H](CCC4=CC(=O)CC[C@@H]43)[C@@H]1CC[C@@H]2OC(=O)CCc1ccccc1 |  | 115% |
| CN(C)[C@@H]1C(=O)C(C(N)=O)=C(O)[C@@]2(O)C(=O)C3=C(O)c4c(O)cccc4[C@@](C)(O)[C@H]3[C@H](O)[C@@H]12 |  | 108% |
| NC(=O)[C@@H](CC1CC1)[C@@H](CCC(F)(F)F)C(=O)N[C@H]1N=C(c2ccccc2)c2cccc(F)c2NC1=O |  | 108% |
| CC(C)(C)c1cc(C=C(C#N)C#N)cc(Br)c1O | 33.2 µM (active) |  |
| CN1C(=O)CCS(=O)(=O)C1c1ccc(Cl)cc1 (stereo not given) |  | 107% |
| COc1ccc(C(=O)N2CCCC2=O)cc1 |  | 105% |
| CC(C)(O)/C=C\C(=O)[C@](C)(O)[C@H]1[C@H](O)C[C@]2(C)[C@@H]3CC=C4[C@@H](C=C(O)C(=O)C4(C)C)[C@]3(C)C(=O)C[C@@]12C | 0.148 µM (active) |  |
| c1ccc2c(CN3CCNCC3)cccc2c1 |  | 103% |
| CN[C@@H]1Cc2cccc3[nH]c(=O)n(c23)C1 |  | 112% |
| CCN1CCN(C(=O)Cc2ccc(Nc3ncc(F)c(Nc4ccc(C(=O)Nc5ccccc5Cl)cc4)n3)cc2)CC1 | 3.72 µM (active) |  |
| NN=C(N)N |  | 115% |
| COc1ccc(C(=O)c2c(C)n(CCN3CCOCC3)c3ccccc23)cc1 | 1.86 µM (active) |  |
| Cc1ccccc1-n1c(Cn2ncc3c(N)ncnc32)nc2cccc(C)c2c1=O |  | 99.1% |
| C[C@H]1[C@H](O)[C@@H](C)/C=C/C=C/CC/C=C/C=C/C=C/C=C/[C@H](O[C@@H]2O[C@H](C)[C@@H](O)[C@H](N)[C@@H]2O)C[C@@H]2O[C@](O)(C[C@@H](O)[C@H](O)CC[C@@H](O)C[C@@H](O)C[C@@H](O)CC(=O)O[C@H]1C)C[C@H](O)[C@H]2C(=O)O |  | 94% |
| C/C(=C\c1csc(C)n1)[C@@H]1C[C@@H]2O[C@]2(C)CCC[C@H](C)[C@H](O)[C@@H](C)C(=O)C(C)(C)[C@@H](O)CC(=O)O1 | 0.0059 µM (active) |  |
| COC(=O)[C@@H](N)CCCN=C(N)N[N+](=O)[O-] |  | 92.2% |
| CN(C)c1cc2c(cc1Sc1nc3c(N)nccc3n1CCNCC(C)(C)C)OCO2 | 1.32 µM (active) |  |

| Compound | Potency | viability (% of control) |
| --- | --- | --- |
| CC(C)CC(N(C)C)C1(c2ccc(Cl)cc2)CCC1 (stereo not given) |  | 102% |
| CC[C@H]1/C=C\C=C/C[C@@H](C)[C@H](O)[C@@](C)(O)C(=O)[C@@H](C)[C@H](O)[C@@H](C)C(=O)[C@@H](C)[C@H](O)[C@@H](C)/C=C\C(=O)O[C@@H]2[C@H](C)[C@H](CC1)O[C@]1(CC[C@H](C)[C@H](C[C@@H](C)O)O1)[C@H]2C | 7.42 µM (active) |  |
| O=C(Oc1ccc([N+](=O)[O-])cc1)N1CCN(Cc2cccc(Oc3ccccc3)c2)CC1 |  | 103% |
| Clc1ccccc1C(c1ccccc1)(c1ccccc1)n1cccn1 |  | 113% |
| COC12C(COC(N)=O)C3=C(C(=O)C(C)=C(N)C3=O)N1CC1C2N1C (stereo not given) |  | 110% |
| C[C@]12COC(=O)C[C@@H]1CC[C@@H]1[C@@H]2CC[C@@]2(C)[C@H]1CC[C@]2(C)O |  | 107% |
| C[C@]12CC[C@@H]3c4ccc(OC(=O)N(CCCl)CCCl)cc4CC[C@H]3[C@@H]1CC[C@@H]2OP(=O)(O)O |  | 104% |
| O=c1cccc2n1CC1CNC[C@H]2C1 |  | 106% |
| C[C@@H](C1CC[C@@]2(O)C3=CC(=O)[C@@H]4C[C@@H](O)[C@@H](O)C[C@]4(C)[C@H]3CC[C@]12C)[C@H](O)CCC(C)(C)O (stereo not given in full) |  | 105% |
| CCOP(=O)(OCC)C(C)NC(=O)N(CCCl)N=O (stereo not given) |  | 114% |
| CN(C)[C@@H]1C(=O)C(C(N)=O)=C(O)[C@@]2(O)C(=O)C3=C(O)c4c(O)cccc4[C@@](C)(O)[C@H]3C[C@@H]12 |  | 78% |
| COc1cc(C)[nH]c(=O)c1CNC(=O)c1c(C)n([C@H](C)C2CCN(CC(F)(F)F)CC2)c2ccccc12 |  | 118% |
| COC[C@H]1OC(=O)c2coc3c2[C@@]1(C)C1=C(C3=O)[C@@H]2CC[C@H](O)[C@@]2(C)C[C@H]1OC(C)=O | 1.66 µM (active) |  |
| C[C@](O)(COc1ccc(C#N)cc1)C(=O)Nc1ccc(C#N)c(C(F)(F)F)c1 |  | 104% |
| CC(=O)N1N=C(c2ccc(N)cc2)c2cc3c(cc2C[C@H]1C)OCO3 |  | 105% |
| COC(=O)[C@]12CCC(C)(C)C[C@H]1[C@H]1C(=O)C=C3[C@@]4(C)C=C(C#N)C(=O)C(C)(C)[C@@H]4CC[C@@]3(C)[C@]1(C)CC2 | 1.48 µM (active) |  |
| CN(C)CCN(C)CCc1ccc(Cl)c(Cl)c1 |  | 110% |
| COC(=O)[C@@]12OC[C@]34[C@H]([C@@H](O)[C@@H]1O)[C@@]1(C)CC(=O)C(O)=C(C)[C@@H]1C[C@H]3OC(=O)[C@H](OC(=O)/C=C(\C)C(C)C)[C@@H]24 | 0.0033 µM (active) |  |
| CN1[C@H]2CC(O)C[C@H]1[C@H]1O[C@H]12 (stereo not given in full) |  | 120% |
| O=C(O)CNC(=O)C1C(=O)N(C2CCCCC2)C(=O)N(C2CCCCC2)C1=O |  | 104% |
